# Laboratory results from PubChem BioAssay (NCI).
# Compounds without any hit were thinned out: in the full panel of roughly 83,000, 20% have a hit.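 Assay: single dose, 48 h. Readout: percent growth (0 = no net growth; negative = cell death). Active: <10.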 Values without a mark were called inactive. Calls of active or inactive are those of the source.
# Tested on: MDA-MB-468 breast
# Test: NCI-60 one-dose screen, 48 h (100 = growth as untreated, 0 = no growth, -100 = all killed)
# Conditions: 10 µM unless noted
row,Structure (SMILES),growth
1,N=C(N)c1ccc(-c2ccc(-c3cccs3)s2)cc1,-80.6% (active)
2,FC(F)(F)c1cccc(-c2cn3c(ccc4ccccc43)n2)c1,104%
3,N#Cc1c(N)nc2c(C#N)c(NC(=O)c3ccccc3)nn2c1-c1ccccc1,94.1%
4,CCOC(=O)c1ccc(N2C(=O)C(Cl)(c3ccccc3)C2c2ccco2)cc1 (stereo not given),65.9%
5,CC(C)[C@H](NC(=O)Cn1cc(C(=O)O)nn1)C(=O)O,98.9%
6,CCN(CC)c1ccc(/C=N\NC(=O)/C=C/C=C/c2ccc3c(c2)OCO3)c(O)c1,13.4%
7,COc1ccc(-c2ccc(-c3ccc(C(=N)N)cn3)o2)cc1,48.7%
8,COc1ccc(-c2cc(-c3cccs3)n(N=O)c(=O)c2C#N)cc1,99.5%
9,N#CC(C#N)=Cc1cc2ccccc2nc1Oc1ccc(C(F)(F)F)cc1,86.1%
10,CCN(CCCCCCCCCCN1CC(=O)N(CCCCCCCCCCN(CC)Cc2ccccc2OC)CC1=O)Cc1ccccc1OC,-87.8% (active)
11,CCCCC(CCCC)(S(=O)(=O)CC)S(=O)(=O)CC,98.2%
12,O=C1NC(=C(Cl)Cl)/C(=N/S(=O)(=O)N2CCC(C3(C(F)(F)F)N=N3)CC2)N1,32.7%
13,O=C(CSc1nc(-c2ccccc2)[nH]c1S(=O)(=O)c1ccccc1)NC1CC1,4.04% (active)
14,O=C(Cn1cc(COc2ncnc3c2cnn3-c2ccccc2)nn1)Nc1cccc2ccccc12,86.5%
15,Cc1nnc(NC(=O)c2nc(S(=O)(=O)Cc3ccc(F)cc3)ncc2Cl)s1,-15.1% (active)
16,C/C(=C(/c1ccc(Cl)cc1)c1ccc(OCCN2CCCC2)cc1)c1ccc(Cl)cc1,91.1%
17,C[C@@]1(C(=O)Nc2ccc(F)nc2)CCCN1c1nc(Nc2cc(C3CC3)[nH]n2)c2cccn2n1,13.1%
18,CCn1cc(C(=O)NNC(=S)Nc2ccc(C)cc2)c(=O)c2ccc(C)nc21,88%
19,CSc1ccc2c3c(n(C[C@H](O)CO)c(=O)c2c1)-c1ccccc1C3=O,39.8%
20,COc1ccc(/C=C2\COc3ccc(O)c(O)c3C2=O)cc1,-8.03% (active)

row,Structure (SMILES),growth
1,CCCCCCCCCCCCCC(=S)NCCCC[C@H](NC(=O)OCc1ccccc1)C(=O)Nc1ccccc1,27.1%
2,CC(C)=CCC[C@@H](C)[C@H]1CC[C@@]2(C)C3=C(CC[C@]12C)[C@@]1(C)CC[C@H](O)C(C)(C)[C@@H]1CC3,102%
3,Cc1nc(N)sc1Sc1nc2ccc(Cl)cc2c(=O)n1-c1ccc(Oc2ccccc2)cc1,76.6%
4,CC[C@]12CN3CCc4c([nH]c5ccccc45)[C@@](C(=O)OC)(c4cc5c(cc4OC)N(C)[C@H]4[C@@](O)(C(=O)OC)[C@H](OC(C)=O)[C@]6(CC)C=CCN7CC[C@]54[C@@H]76)CC(C3)[C@H]1O2 (stereo not given in full),-12.7% (active)
5,COc1cc(C2CC(c3ccc(Cl)cc3)=NN2C(C)=O)ccc1Oc1nc2c(c(=O)n(C)c(=O)n2C)n1C (stereo not given),76.6%
6,COc1ccc(/C=C2\N=C(c3cccnc3)N(c3ccccc3)NC2=O)cc1,94.1%
7,COc1ccc(C(=O)/C=C/c2ccccn2)c(O)c1,57.1%
8,CCOc1ccc(NC(=O)c2ccoc2COc2ccccc2)cc1,113%
9,Cn1c(=O)c2c(nc(NC3=NS(=O)(=O)c4ccccc43)n2Cc2ccccc2)n(C)c1=O,103%
10,COc1ccc(C2CC(c3ccccc3)=NN2c2nc(C)c(C(C)=O)s2)cc1 (stereo not given),100%
11,Cc1cc(NN=C(c2ccc(O)cc2)c2ccc(O)cc2)c([N+](=O)[O-])cc1[N+](=O)[O-],92.8%
12,CC(O)Cn1cnc2c1c(=O)n(C)c(=O)n2C (stereo not given),78.5%
13,N#CC1=C(N)Oc2nc[nH]c(=O)c2C1c1cccs1 (stereo not given),99.3%
14,Nc1ccccc1SC1CC(=O)N(c2ccc(Cl)c(Cl)c2)C1=O (stereo not given),80.4%
15,O=C(Nc1cc(Cl)ccc1O)c1ccc(Nc2ccnc(C(F)(F)F)c2)cc1,58.7%
16,CCN(CC)c1ccc2cc(C(Nc3ccc(C)cc3)c3nnnn3C(C)(C)C)c(=O)oc2c1 (stereo not given),105%
17,Cc1ccc(/C=C(/C#N)n2nnc3ncccc32)cc1,24.4%
18,Fc1ccc(NC(=S)c2ccccc2)cc1,97.5%
19,Cc1c2cnccc2c(C)c2c1oc1ccccc12,82.6%
20,Cc1ccc(-c2nc3nc(-c4ccc(F)cc4)nc(N4CCCNCC4)c3o2)cc1,-75.5% (active)
